The campaign covered roughly 48,000 compounds. About 13,000 (27%) showed an effect of 50% or more. The list shows a part of the results.

The subject of the experiment is Wolbachia pipientis. The experiment can be described thus: Anti-Wolbachia Cell-Based Screen. It counts as functional. Also on record: scale not given: in the data most compounds retested in dose-response had high values. Conditions: 5 µM.
Consider `Cc1nc(CN2C[C@@H]3CN(c4ncccn4)C[C@@H]3C2=O)cs1.O=C(O)C(F)(F)F`, for which the “Percent Effect” value came out at 2.706%.

Turning to `O=C(c1ccc2c(c1)OCO2)N1C[C@@H](CN2CCCCC2)[C@@H](CO)C1`, the “Percent Effect” value is listed as -23.85%.

Regarding `Cc1nn(-c2ccccc2)c(C)c1-c1ccnc(N2CCCNCC2)n1`, the “Percent Effect” value is given as 14.93%.

As for `COc1ccc(CN2CCN(C(C)c3nc(C4CC4)no3)CC2)cc1` (stereo unspecified), the “Percent Effect” value is given as 8.61%.

`CCC(CCNCc1cnc(C2CCC2)s1)N1CCCC1=O` (stereo unspecified): the “Percent Effect” value is reported as 3.115%.

As to `O=C(NCC(=O)N1CCCC(c2ccccc2)CC1)c1ccoc1` (stereo unspecified), the “Percent Effect” value was 114.1%.

With `Cc1n[nH]c(C)c1S(=O)(=O)N(C)Cc1nn(C)c(Cl)c1Cl`, the “Percent Effect” value was found to be 0.7109%.

As for `Cc1nc(NC(=O)CN2C(=O)c3ccccc3NC2C(C)C)sc1C` (stereo unspecified), the “Percent Effect” value was 126.1%.

Regarding `COCC1CCN(Cc2cc(O)c3c(C)ccc(C)c3n2)CC1`, the “Percent Effect” value was determined as 5.678%.

Take `COc1ccccc1CN1CCN(CCN2CCOC2=O)CC1`: the “Percent Effect” value is reported as -7.896%.

In the case of `CN(CC(=O)Nc1cccnc1)CC1CCCN1c1cccnn1` (stereo unspecified), the “Percent Effect” value is on record as -11.55%.

Regarding `CCOC(=O)c1ccc(Nc2ccc(OC)c(N3CCCC3=O)c2)nc1`, the “Percent Effect” value was found to be -0.2575%.

With `Cc1ccc(C2CCCN2S(=O)(=O)N(C)Cc2cnn(C)c2)o1` (stereo unspecified), the “Percent Effect” value was 13.71%.

As for `CCn1cc(CN2CCCN(C(=O)c3ccco3)CC2)cn1`, the “Percent Effect” value was determined as 139.7%.

For the compound `Cc1nc(C2CCCN2CCCS(=O)(=O)N(C)C)no1` (stereo unspecified), the “Percent Effect” value was -21.09%.

In the case of `O=C(O)C(F)(F)F.O=C1N(CC2CC2)CCC12CCN(Cc1ccoc1)CC2`, the “Percent Effect” value is listed as 112.5%.

For `CC(O)(CNC(=O)c1cccnc1-n1cccn1)c1cccs1` (stereo unspecified), the “Percent Effect” value turned out to be 100.2%.

`CCc1nnsc1C(=O)N1CCCN(Cc2nccn2C)CC1`: the “Percent Effect” value was found to be -3.239%.

For the compound `O=C(c1ccccn1)N1C[C@@H]2CC[C@H](C1)N(C(=O)CCC(F)(F)F)C2`, the “Percent Effect” value is -20.57%.

Regarding `COCCN1C[C@H]2CN(C(=O)c3ccc4c(c3)OCO4)CCN2C1=O`, the “Percent Effect” value was found to be -8.36%.

For `O=C(NCCn1cccc1)C1CCCN(C2CCCC2)C1` (stereo unspecified), the “Percent Effect” value is reported as -8.525%.

With `COc1cc(O)ccc1CN1CCN(C2CCc3ccccc3C2)CC1` (stereo unspecified), the “Percent Effect” value came to 95.73%.

`Cc1[nH]c2ccccc2c1-c1ccnc(NCCN2CCOCC2)n1`: the “Percent Effect” value came to 0.04004%.

As for `CCN(Cc1noc(CC(C)C)n1)Cc1ccccc1C`, the “Percent Effect” value was 1.611%.

With `COCCN1C(=O)[C@H]2CC[C@@H]1CN(C(=O)Cc1ccc(O)c(Cl)c1)C2`, the “Percent Effect” value was 12.68%.

With `CCc1nnc2n1CCN(C(=O)c1cc3cc(C)ccc3[nH]1)C2`, the “Percent Effect” value was determined as 89.42%.

With `O=C(NC1CCS(=O)(=O)C1)c1sccc1-c1ccc(F)cc1` (stereo unspecified), the “Percent Effect” value is reported as 12.15%.

As for `O=C(CC1CCCC1)N1CCCC(c2n[nH]c3nccnc23)C1` (stereo unspecified), the “Percent Effect” value is reported as -9.091%.

On to `Cc1cc(C)n(C2CN(Cc3ccc(C(=O)N4CCCC4)cc3)C2)n1`, for which the “Percent Effect” value was determined as -4.233%.

Take `Cc1c(C(C)NC(=O)Nc2ccc(F)cc2F)cnn1C` (stereo unspecified): the “Percent Effect” value worked out at -7.694%.

Take `CN1CCCC2(CCN(Cc3cncn3C3CCCCC3)C2)C1=O` (stereo unspecified): the “Percent Effect” value is on record as -0.6007%.

These data come from ChEMBL document CHEMBL3988442, “University of Dundee, Small-Polar-MMV Screening Library” (2021).
